Results taken from PubChem BioAssay.

How the values were obtained:
[1] = system: Human papillomavirus type 1a protein E7 (residues 44-93); experiment: small molecules binding HPV E7 44-93 – biochemical, small-molecule microarray, residues 44-93, 635 nm fluorescence, primary screen (AID 1108); details: fluorescence 635 nm, higher = more signal;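 note: E7 fragment applied at 1 µg/mL in TBST for 1 h at 4 C; score combines spot fluorescence with its signal to noise ratio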
[2] = hepatitis C replication reporter changes, two-sided – Huh7 cells, luciferase reporter, HCV replication inhibitor project, primary screen (AID 1109); details: Huh7 HCV replicon luciferase reporter, 48 h; higher = more signal;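 note: huh7 hepatoma cells harbouring a luciferase neomycin HCV replicon reporter; luciferase luminescence as measure of HCV replicon replication; test concentration not given here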
[3] = biological target: Left-right determination factor 2 (Homo sapiens) (UniProt O00292); experiment: small molecules binding LEFTY2 protein – biochemical, small-molecule microarray, 635 nm fluorescence scan, primary screen (AID 1110); details: higher = more signal
[4] = biological target: Calmodulin-1 (Homo sapiens) (UniProt P0DP23); experiment: small molecules binding calmodulin-1 with EGTA – biochemical, small-molecule microarray, Cy5-labelled CALM1, profiling panel (AID 1111); details: Cy5-CALM1 binding fluorescence, higher = more signal;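 note: labelled calmodulin applied in Tris saline Tween buffer holding calcium plus EGTA and DTT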
[5] = biological target: Calmodulin-1 (Homo sapiens) (UniProt P0DP23); experiment: small molecules binding Ca-loaded calmodulin-1 – biochemical, small-molecule microarray, Cy5-labelled CALM1, plus calcium, artefact control for SMM control-protein annotation, profiling panel (AID 1112); details: Cy5-CALM1 binding fluorescence, higher = more signal;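 note: score merges spot fluorescence with signal to noise from triplicate slides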
[6] = probe aWnt5a binding to arrayed compounds – biochemical, biotinylated probe, 635/667 nm fluorescence, primary screen (AID 1113); details: small-molecule microarray, higher = more signal;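 note: score merges 667 nm fluorescence intensity with signal-to-noise per printed feature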
[7] = probe aShh binding to arrayed compounds – biochemical, biotinylated probe, 635/667 nm fluorescence, primary screen (AID 1114); details: small-molecule microarray, higher = more signal;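 note: probe is biotin-labelled aShh protein from a stem cell growth factor screen; measures binding of labelled protein to compounds printed on the slide; score merges feature fluorescence at 667 nm with signal-to-noise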
[8] = probe aNog binding to arrayed compounds – biochemical, biotinylated probe, 635/667 nm fluorescence, primary screen (AID 1115); details: small-molecule microarray, higher = more signal;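 note: probe is biotinylated aNog protein used at 0.15 µg/mL for 1 h at 4 C; z-score combines 667 nm fluorescence of each spot with its signal to noise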
[9] = biological target: Torsin-1A-interacting protein 1 (Homo sapiens) (UniProt Q5JTV8); experiment: compound microarray binding of lysate hLAP1 – cell lysate, small-molecule microarray, COS7 lysate, 635/667 nm fluorescence, primary screen (AID 1116); details: 635 nm fluorescence, higher = more signal
[10] = biological target: Alpha-bungarotoxin (Bungarus multicinctus) (UniProt P60615); experiment: compounds binding labelled alpha-BTX control protein – biochemical, small-molecule microarray, Alexa647 label, 635/667 nm fluorescence, artefact control for SMM control protein annotation, profiling panel (AID 1117); details: alpha-BTX-A647 binding fluorescence, higher = more signal
Alpha-bungarotoxin (Bungarus multicinctus), sequence (P60615 whole entry, looked up): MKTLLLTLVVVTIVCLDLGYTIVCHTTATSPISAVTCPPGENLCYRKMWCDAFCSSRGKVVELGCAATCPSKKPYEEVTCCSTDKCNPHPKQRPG

Torsin-1A-interacting protein 1 (Homo sapiens), sequence (Q5JTV8 whole entry, looked up): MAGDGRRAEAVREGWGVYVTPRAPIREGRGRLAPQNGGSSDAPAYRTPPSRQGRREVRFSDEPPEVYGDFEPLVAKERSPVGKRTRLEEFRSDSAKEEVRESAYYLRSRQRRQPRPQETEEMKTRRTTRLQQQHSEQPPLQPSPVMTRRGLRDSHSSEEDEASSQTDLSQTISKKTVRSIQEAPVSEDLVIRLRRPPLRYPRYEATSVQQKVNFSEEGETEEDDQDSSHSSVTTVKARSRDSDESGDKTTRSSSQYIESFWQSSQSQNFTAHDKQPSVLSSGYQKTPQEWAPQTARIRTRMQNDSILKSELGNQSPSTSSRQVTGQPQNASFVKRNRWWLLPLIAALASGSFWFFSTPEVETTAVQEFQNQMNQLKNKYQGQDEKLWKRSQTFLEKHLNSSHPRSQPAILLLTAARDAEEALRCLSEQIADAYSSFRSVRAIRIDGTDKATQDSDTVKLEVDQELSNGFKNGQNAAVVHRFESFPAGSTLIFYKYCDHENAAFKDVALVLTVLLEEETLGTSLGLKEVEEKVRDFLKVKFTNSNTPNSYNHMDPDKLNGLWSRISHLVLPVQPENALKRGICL
Left-right determination factor 2 (Homo sapiens), sequence (O00292 whole entry, looked up): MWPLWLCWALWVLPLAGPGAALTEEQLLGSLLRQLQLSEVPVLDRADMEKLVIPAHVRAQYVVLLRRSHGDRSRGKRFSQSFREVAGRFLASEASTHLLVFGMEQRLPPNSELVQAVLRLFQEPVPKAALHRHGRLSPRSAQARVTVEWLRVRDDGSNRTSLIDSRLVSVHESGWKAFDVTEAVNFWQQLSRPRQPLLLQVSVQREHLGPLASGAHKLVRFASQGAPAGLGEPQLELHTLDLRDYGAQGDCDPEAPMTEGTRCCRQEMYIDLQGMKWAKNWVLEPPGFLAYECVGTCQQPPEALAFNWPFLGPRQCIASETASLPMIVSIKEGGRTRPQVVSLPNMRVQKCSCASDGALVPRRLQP

| Structure (SMILES) | composite z-score [1] | z-score [2] | composite z-score [3] | composite z-score [4] | composite z-score [5] | composite z-score [6] | composite z-score [7] | composite z-score [8] | composite z-score [9] | composite z-score [10] |
| --- | --- | --- | --- | --- | --- | --- | --- | --- | --- | --- |
| COc1cc2c(cc1OC)CN(C(=O)[C@H]1[C@@H]3C(=O)O[C@@H](c4ccccc4)[C@@H](c4ccccc4)N3[C@@H](c3ccccc3OCCO)[C@]13C(=O)Nc1ccc(C#CCCO)cc13)CC2 | 1.37 | -1.79 | 0.61 | 0.234 | -0.114 | 0.0136 | -0.138 | 0.194 | 0.532 | 0.862 |
| O=C1O[C@H](c2ccccc2)[C@H](c2ccccc2)N2[C@H]1[C@@H](C(=O)NC[C@H](O)c1ccccc1)[C@]1(C(=O)Nc3ccccc31)[C@H]2c1ccc(O)cc1 | 0.69 | -0.705 | 0.733 | 1.06 | 0.659 | -0.124 | -0.138 | 0.293 | 0.825 | 0.771 |
| NC(=O)N1C(=O)C2C(C1=O)C1C=C(CCCO)C2C(C2CC2)N1Cc1cc2c(cc1Br)OCO2 (stereo not given) | -0.443 | -0.264 | -0.549 | 0.0653 | 0.357 | -0.12 | 0.0278 | -0.0065 | -0.111 | 0.515 |
| COC(=O)C(CC#Cc1ccc2c(c1)[C@]1(C(=O)N2)[C@H](c2ccccc2OCCO)N2[C@H](c3ccccc3)[C@H](c3ccccc3)OC(=O)[C@H]2[C@@H]1C(=O)O)C(=O)OC | 1.43 | -0.567 | 0.17 | 1.61 | 0.701 | 0.0597 | 0.218 | 0.0258 | 0.967 | 1.94 |
| CC(CO)N1C(=O)[C@@H]2C3C(=O)OCCC/C=C\[C@H]3OC23C=CCN(CCN2CCOCC2)C(=O)[C@@H]13 (stereo not given in full) | -0.201 | -0.77 | -0.0109 | -0.514 | -1.01 | -0.152 | 0.0048 | -0.272 | -0.116 | 0.0654 |
| CCOc1cc(C(O)C2C=CC3C(=O)N(c4ccccc4)C(=O)C3N2Nc2ccc(C(C)C)cc2)ccc1O (stereo not given) | 1.45 | -0.517 | -0.211 | 0.983 | -0.0316 | 0.0433 | -0.0119 | 1.2 | -0.102 | 1.91 |
| NCCCCCNC(=O)[C@H]1C[C@H]2C(=O)N[C@@H](Cc3ccccc3)C(=O)N2[C@H]1c1cccc(OCCO)c1 | 0.509 | -0.82 | 0.115 | 1.85 | 1.06 | 0.0328 | 0.246 | 0.296 | 2.09 | 2.07 |
| CC(=O)NCCCC[C@@H]1NC(=O)[C@H]2C[C@@H](C(=O)NCCCCCNC(=O)CS)[C@@H](c3ccc(O)cc3)N2C1=O | 0.46 | -0.0987 | -0.574 | 0.362 | 0.438 | -0.0919 | -0.0035 | -0.196 | 0.177 | 0.117 |
| CC(C)CCC[C@@H](C)[C@H]1CC[C@@]2(C)C3=C(CC[C@]12C)[C@@]1(C)CC[C@H](OC(=O)c2ccc(C(F)(F)F)nc2)C(C)(C)C1CC3 (stereo not given in full) | 0.592 | 0.336 | 0.31 | -0.0347 | -0.337 | -0.162 | 0.0141 | -0.68 | 0.69 | 0.328 |
